In the library only some 8.1% were active in any assay of this set; here they are far more common.
NOMO-1 viab = NOMO-1 AML cell viability reduction, primary screen, STK33 inhibitor project, CellTiter-Glo luminescence; NOMO-1 AML viability, 72 h; inhibition, % (concentration not given with the values); hit rate 7.5% among 37,000; in the data active = inhibition above about 80%; inconclusive = no clear call, values can overlap the other calls
Shh pathway inh = Hedgehog pathway signaling inhibitors, primary screen, luminescence, Shh-LIGHT2 cells, Gli-luciferase | Shh-LIGHT2 Gli-luciferase reporter, 30 h | inhibition, % (test concentration not listed) | hit rate 2.1% among 22,000 | AID 2313, 2010;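 active = mean inhibition across valid replicates above about 65%, limit read from the data; inconclusive = mean under the limit, yet half or more replicates past it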;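 also: pathway switched on by Shh-conditioned medium diluted 1 in 25 in low serum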
MITF inh = inhibitors of MITF, primary screen, MITF inhibitor project, cell-based, luminescence; AID 2240, 2010; hit rate 0.28% among 37,000; TRPM1 promoter luciferase, 24 h; inhibition, % (concentration not given with the values); in the data active = inhibition above about 85%; inconclusive = no clear call, values can overlap the other calls; inactive = below about 68%;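 also: human melanocyte line stably carrying TRPM1 promoter luciferase reporter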
* hit, by the source's call.

Results for C[C@@H]1O[C@@H](O[C@@H]2[C@@H](O)[C@H](O[C@@H]3[C@@H](O)[C@@H](O)[C@H](O[C@H]4[C@H](OC(=O)[C@]56CCC(C)(C)C[C@H]5C5=CCC7[C@@]8(C)C[C@H](O)[C@H](O[C@@H]9O[C@H](C(=O)O)[C@@H](O)[C@H](O)[C@H]9O)[C@@](C)(CO)C8[C@H](O)C[C@@]7(C)[C@]5(C)C[C@H]6O)OC[C@H](O)[C@@H]4O)O[C@H]3C)OC[C@H]2O)[C@H](O)[C@H](O)[C@H]1O (stereo not given in full) ?
NOMO-1 viab: 19; Shh pathway inh: -3; MITF inh: 1

How did C[C@H](CO)N1C[C@H](C)[C@H](CN(C)Cc2ccc(Oc3ccccc3)cc2)Oc2ccc(NC(=O)CCC(F)(F)F)cc2CC1=O do in these assays?
NOMO-1 viab: 40; Shh pathway inh: -29; MITF inh: -5

What do the screens show for `Cc1ccc2ccc(C(Nc3ccccn3)c3cccc([N+](=O)[O-])c3)c(O)c2n1` (stereo not given)?
NOMO-1 viab: 112*; MITF inh: 52

Results for N#Cc1ccc(NC(=O)CCCn2cc([N+](=O)[O-])cn2)cc1 ?
NOMO-1 viab: -8; MITF inh: -16

What do the screens show for `C[C@@H]1CN([C@@H](C)CO)C(=O)c2cccc(NC(=O)Nc3ccc(F)cc3)c2O[C@@H]1CN(C)Cc1ccc(Cl)c(Cl)c1`?
NOMO-1 viab: 93*; Shh pathway inh: 40; MITF inh: -11

What do the screens show for `O=C1N(c2cccc(Cl)c2)C(=Nc2cccc(Cl)c2)SC12CC2`?
NOMO-1 viab: 114*; Shh pathway inh: -19; MITF inh: 12

How did CC1CCCC2OC2C(=O)c2c(O)cc(O)cc2CC(=O)O1 (stereo not given) do in these assays?
NOMO-1 viab: 15; Shh pathway inh: -19; MITF inh: 2

What do the screens show for `COc1ccc(NC(=O)Nc2cccc3c2O[C@@H](CN(C)S(=O)(=O)c2ccc(Cl)cc2)[C@@H](C)CN([C@H](C)CO)C3=O)cc1`?
NOMO-1 viab: 1; Shh pathway inh: 92*; MITF inh: -13

What do the screens show for `Cc1ccc(S(=O)(=O)N(C)C[C@H]2Oc3ccc(NC(=O)CCC(F)(F)F)cc3CC(=O)N([C@@H](C)CO)C[C@H]2C)cc1`?
NOMO-1 viab: 2; MITF inh: 5

What do the screens show for `C[C@@H]1CN([C@H](C)CO)C(=O)c2cc(NC(=O)Nc3ccc(C(F)(F)F)cc3)ccc2O[C@H]1CN(C)CC1CCCCC1`?
NOMO-1 viab: 103*; MITF inh: -6

How did C[C@H]1CN([C@@H](C)CO)C(=O)Cc2cc(NS(=O)(=O)c3cccs3)ccc2O[C@@H]1CN(C)Cc1ccc(C(=O)Nc2ccccc2N)cc1 do in these assays?
NOMO-1 viab: 45; MITF inh: -18

Results for COc1c(O[C@@H]2O[C@H](C(=O)O)[C@@H](O)[C@H](O)[C@H]2O)cc2oc(-c3ccccc3)cc(=O)c2c1O ?
Shh pathway inh: -11

What do the screens show for `CCOC(=O)c1oc2ccc(C=NC(C)(C)C)c(Cl)c2c1C`?
NOMO-1 viab: 40; Shh pathway inh: -66; MITF inh: -57

What do the screens show for `C[C@@H]1CCCCO[C@H](CN(C)Cc2ccc(C(F)(F)F)cc2)[C@@H](C)CN([C@H](C)CO)C(=O)c2cc(NC(=O)Nc3ccc(C(F)(F)F)cc3)ccc2O1`?
NOMO-1 viab: 113*; Shh pathway inh: -41; MITF inh: 0

What do the screens show for `COc1ccc(NC(=O)C(C)N(c2ccc(C)cc2)S(C)(=O)=O)c(OC)c1` (stereo not given)?
NOMO-1 viab: 7; MITF inh: -13

Results for O=C(COc1ccc(Cl)cc1Cl)Nc1ncccn1 ?
NOMO-1 viab: 9; MITF inh: -58

What do the screens show for `CC(NS(=O)(=O)c1ccc(F)cc1)C(=O)Nc1ccc(C(N)=O)cc1` (stereo not given)?
NOMO-1 viab: 13; MITF inh: -2

How did Cc1cccc(-c2nc3cc(NC(=O)COc4ccc([N+](=O)[O-])cc4)ccc3o2)c1 do in these assays?
NOMO-1 viab: -13; MITF inh: -74

How did Cc1cc(=O)[nH]c(SC(C)C(=O)Nc2ccc(Cl)cc2)n1 (stereo not given) do in these assays?
NOMO-1 viab: 9; MITF inh: 9

What do the screens show for `O=C(COc1ccc(Cl)cc1)Nc1ccc(O)c(-c2nc3ccccc3o2)c1`?
NOMO-1 viab: 98*; MITF inh: 57

Results for Cc1ccc(N(C(C)C(=O)Nc2cccc(C)c2C)S(C)(=O)=O)cc1 (stereo not given) ?
NOMO-1 viab: 32; MITF inh: 4

Results for COc1ccc(S(=O)(=O)Nc2ccc3c(c2)CC(=O)N([C@H](C)CO)C[C@H](C)[C@H](CN(C)Cc2ccc(Cl)c(Cl)c2)O3)cc1 ?
NOMO-1 viab: 98*; MITF inh: -10

Results for Cc1nn(Cc2ccc(F)cc2)c(C)c1NC(=O)C1CC(c2c(F)cccc2Cl)=NO1 (stereo not given) ?
NOMO-1 viab: 10; MITF inh: 7

What do the screens show for `Cc1ccnc(N=Cc2c(C)[nH]n(-c3ccccc3)c2=O)c1`?
NOMO-1 viab: 35; Shh pathway inh: -4; MITF inh: 3

What do the screens show for `COc1cc(NC(=O)C(C)Oc2ccc(Cl)cc2Cl)ccc1NC(=O)c1ccco1` (stereo not given)?
NOMO-1 viab: 24; MITF inh: -12

How did Cc1ccc(-c2nnc(SCC(=O)Nc3c(C)cc(C)cc3C)o2)cc1 do in these assays?
NOMO-1 viab: 29; MITF inh: -2

How did Cc1onc(-c2ccccc2)c1C(=O)NCCCn1ccnc1 do in these assays?
NOMO-1 viab: 3; MITF inh: -9

How did COc1ccc(C(=O)N(Cc2nc(-c3ccc(Cl)cc3)no2)C(C)C)cc1OC do in these assays?
NOMO-1 viab: 12; MITF inh: -9

What do the screens show for `C[C@H](CO)N1C[C@H](C)[C@H](CN(C)Cc2ccc(C(=O)Nc3ccccc3N)cc2)Oc2c(NS(=O)(=O)c3ccc(F)cc3)cccc2C1=O`?
NOMO-1 viab: 133*; MITF inh: 21

How did C[C@@H]1CN([C@@H](C)CO)C(=O)Cc2cc(NC(=O)Cc3ccccc3)ccc2O[C@@H]1CN(C)Cc1ccccc1 do in these assays?
NOMO-1 viab: 44; Shh pathway inh: -10; MITF inh: -5

Results for Cc1ccc(S(=O)(=O)N(C)C[C@H]2Oc3c(NC(=O)CCCCCC(=O)Nc4ccccc4N)cccc3C(=O)N([C@H](C)CO)C[C@H]2C)cc1 ?
NOMO-1 viab: 57; MITF inh: -2

What do the screens show for `CCOCCCNc1nc2c([nH]1)c(=O)n(C)c(=O)n2C`?
NOMO-1 viab: 8; MITF inh: -27

How did C[C@H]1CN([C@@H](C)CO)C(=O)c2cccc(NS(=O)(=O)c3ccc(F)cc3)c2O[C@@H]1CN(C)Cc1ccc(-c2ccccc2)cc1 do in these assays?
NOMO-1 viab: 20; Shh pathway inh: 16; MITF inh: 19

How did COc1cc(O)c2c(=O)cc(-c3ccc(OC)c(-c4c(O)cc(O)c5c(=O)cc(-c6ccc(O)cc6)oc45)c3)oc2c1 do in these assays?
NOMO-1 viab: 108*; Shh pathway inh: 18; MITF inh: inconclusive

How did OC1(/C=C/CN2CCCCC2)CCCCC1 do in these assays?
NOMO-1 viab: -2; Shh pathway inh: 12; MITF inh: 9

How did Cc1ccc(S(=O)(=O)N(C)C[C@H]2Oc3c(NC(=O)Nc4ccc5c(c4)OCO5)cccc3C(=O)N([C@@H](C)CO)C[C@H]2C)cc1 do in these assays?
NOMO-1 viab: 40; Shh pathway inh: -7; MITF inh: 10

Results for COc1ccccc1CC(=O)Nc1cc(Cl)ccc1C(=O)O ?
NOMO-1 viab: 17; MITF inh: -6

Screening data (PubChem)
